Laboratory results: PubChem BioAssay (Tox21)
“And” between values parts separate entries of the source, which are not always exact repeats. Equal values may be shown once. Results filed as inconclusive are left out. Entries that show only a call come without a potency. The source made the active and inactive calls. Unless noted, the call rests on the fitted dose curve; in most records, active means well fitted curve in the direction sought with a large enough effect in the repeat runs; inconclusive means weak or mixed curves; inactive means no such curve, though single readings can be large; an effect the other way counts as inactive or inconclusive.

Assays:
[1] = biological target: Retinoic acid receptor RXR-alpha (Homo sapiens) (UniProt P19793); assay: qHTS assay to identify small molecule agonists of the RXR signaling pathway (AID 1159527; calls by dose curve; further: nearly all actives have a fitted effect of over 35% in size)
Method in brief: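 Compounds in DMSO were added to RXR-alpha-UAS-bla HEK 293T cells kept in 2% charcoal-stripped serum, and incubated 16 hr at 37 C with 5% CO2. Reporter signal came from a 2 hr B/G FRET substrate step.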

[2] = qHTS assay to identify small molecule agonists of the constitutive androstane receptor (CAR) signaling pathway - cell viability counter screen (AID 1224836); further: nearly all actives have a fitted effect of over 45% in size; further: potency means the concentration at half of the fitted maximal effect
Method in brief: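 Double-stable HepG2 hepatoma cells (hCAR plus CYP2B6-2.2kb) are treated for 23 h at 37 C with test compounds in 15-point concentration series. PK11195 at 0.75 uM final is co-added. Cell viability is quantified by CellTiter-Fluor.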

[3] = qHTS assay to identify small molecule antagonists of the constitutive androstane receptor (CAR) signaling pathway - cell viability counter screen (AID 1224837); further: nearly all actives have a fitted effect of over 45% in size; further: potency means the concentration at half of the fitted maximal effect
Method in brief: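 In quantitative HTS format, compounds at 15 concentrations were applied to HepG2 cells double-transfected with hCAR and CYP2B6-2.2kb under 50 nM CITCO stimulation; live-cell protease activity was read after 23 hr via CellTiter-Fluor.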

[4] = qHTS RealTime-Glo MT Cell Viability Assay in HepG2 cells - 24 hour (AID 1224867); further: nearly all actives have a fitted effect of over 50% in size; further: potency means the concentration at half of the fitted maximal effect
Method in brief: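 Real-time, nonlytic viability: 600 HepG2 cells/well mixed with NanoLuc enzyme plus prosubstrate; 5 h settle, compound (DMSO) added by pintool; luminescence monitored over 40 h at 37 C.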

[5] = A CellTox Green Cytotoxicity Assay to monitor cytotoxicity in HepG2 cells - 24 hour (AID 1224878); further: nearly all actives have a fitted effect of over 45% in size; further: potency means the concentration at half of the fitted maximal effect
Method in brief: (§1)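 Fluorescent DNA-binding dye, 600 HepG2 cells/well, 5 h preincubation then compound in DMSO; same plates read at 0–40 h, 37 C.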

[6] = A CellTox Green Cytotoxicity Assay to monitor cytotoxicity in HepG2 cells - 40 hour (AID 1224879); further: nearly all actives have a fitted effect of over 40% in size; further: potency means the concentration at half of the fitted maximal effect
Method in brief: as §1

[7] = A CellTox Green Cytotoxicity Assay to monitor cytotoxicity in HepG2 cells - 32 hour (AID 1224883); further: nearly all actives have a fitted effect of over 50% in size; further: potency means the concentration at half of the fitted maximal effect
Method in brief: as §1

[8] = qHTS assay to identify small molecule antagonists of the androgen receptor (AR) signaling pathway using the MDA cell line in the presence of 0.5 nM R1881 - cell viability counter screen (AID 1259242); further: nearly all actives have a fitted effect of over 45% in size; further: potency means the concentration at half of the fitted maximal effect
Method in brief: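 Human breast carcinoma MDA-kb2 cells, cultured without CO2, receive compounds alongside 0.5 nM (final) R1881 agonist. After 16 hr at 37C, viability is taken as live-cell protease signal.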

[9] = qHTS assay to identify small molecule agonists of the sonic hedgehog signaling (Shh) pathway - cell viability counter screen (AID 1259366); further: nearly all actives have a fitted effect of over 50% in size; further: potency means the concentration at half of the fitted maximal effect
Method in brief: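 Compounds in DMSO were pin-transferred onto 3T3 Gli1-Luc cells that had settled 4hr; plates then stood 24hr at 37C and 5% CO2. One hour before the end, CellTiter-Fluor was added and fluorescence recorded.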

[10] = qHTS assay to identify small molecule antagonists of the sonic hedgehog signaling (Shh) pathway - cell viability counter screen (AID 1259367); further: nearly all actives have a fitted effect of over 55% in size; further: potency means the concentration at half of the fitted maximal effect
Method in brief: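 Fluorescence read-out (CellTiter-Fluor, 1 hr at 37C) taken after 23 hr compound treatment of 3T3 Gli1-Luc cells stimulated with conditioned medium. Cells were seeded at 2,000 per well and pre-incubated 4 hr.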

[11] = biological target: Estrogen receptor (Homo sapiens) (UniProt P03372); assay: qHTS assay to identify small molecule agonists of the estrogen receptor alpha (ER-alpha) signaling pathway in the presence of an antagonist (AID 1259383; calls by dose curve; further: top concentration of the series differs between compounds; nearly all actives have a fitted effect of over 15% in size)
Method in brief: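 ER-alpha agonism measured under antagonist challenge: 10.0nM ICI-182,780 (final) plus compound, 15 concentrations, 22hr, VM7Luc4E2 ERE-luciferase cells. Read by luminescence.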

[12] = biological target: Nuclear receptor subfamily 1 group I member 2 (Homo sapiens) (UniProt O75469); assay: Human pregnane X receptor (PXR) small molecule agonists, qHTS assay (AID 1346982); further: nearly all actives have a fitted effect of over 35% in size; further: potency means the concentration at half of the fitted maximal effect
Method in brief: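 After plating in 5% charcoal-stripped FBS and a 5 hr rest, PXR-Luc HepG2 cells received compounds in DMSO. Following 24 hr at 37 C, ONE-Glo was added and light output read.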

[13] = biological target: Cytochrome P450 2C19 (Homo sapiens) (UniProt P33261); assay: Cytochrome P450 Family 2 Subfamily C Member 19 (CYP2C19) small molecule antagonists: luciferase reporter qHTS assay (AID 1671197); further: nearly all actives have a fitted effect of over 65% in size; further: potency means the concentration at half of the fitted maximal effect
Method in brief: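 Light output is proportional to CYP2C19 activity: proluciferin substrate is converted to luciferin, then detected by a luciferin detection reagent that also stops the 1 h, 37C NADPH-driven reaction. Ketoconazole serves as positive control.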

[14] = biological target: Cytochrome P450 2C9 (Homo sapiens) (UniProt P11712); assay: Cytochrome P450 Family 2 Subfamily C Member 9 (CYP2C9) small molecule antagonists: luciferase reporter qHTS assay (AID 1671198); further: nearly all actives have a fitted effect of over 50% in size; further: potency means the concentration at half of the fitted maximal effect
Method in brief: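 P450-Glo proluciferin substrate with CYP2C9 enzyme; 10 min RT preincubation, then NADPH regeneration 1 h at 37C; luciferin detection reagent 20 min RT, luminescence in relative luminescence units.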

[15] = qHTS assay to identify small molecule antagonists of the estrogen related receptor (ERR) signaling pathway from Tox21 library - cell viability counter screen (AID 1224834); further: nearly all actives have a fitted effect of over 30% in size; further: potency means the concentration at half of the fitted maximal effect
Method in brief: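 In this quantitative HTS format, ERR cells receive compounds in DMSO and are incubated for 17.5 h at 37 C. Live-cell protease activity is then detected with CellTiter-Fluor.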

[16] = biological target: Luciferin 4-monooxygenase (Photinus pyralis) (UniProt P08659); assay: qHTS assay to identify small molecule inhibitors of firefly luciferase (AID 1224835); further: series mostly up to about 120 µM; nearly all actives have a fitted effect of over 25% in size
Method in brief: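 Biochemical qHTS: compounds run as interplate titrations against purified firefly enzyme, with D-luciferin and ATP each at its KM concentration. Light output recorded by CCD imaging.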

[17] = qHTS RealTime-Glo MT Cell Viability Assay in HEK293 cells - 32 hour (AID 1224868); further: nearly all actives have a fitted effect of over 50% in size; further: potency means the concentration at half of the fitted maximal effect
Method in brief: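 Cells + reagent dispensed (600 cells/well, HEK293) → 5 h at 37 C/5% CO2 → 23 nL compound in DMSO pinned → 40 h at 37 C → luminescence read at 0, 8, 16, 24, 32, 40 h.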

[18] = qHTS assay to identify small molecule antagonists of the TGF-beta/Smad signaling pathway - cell viability counter screen (AID 1346824); further: nearly all actives have a fitted effect of over 50% in size; further: potency means the concentration at half of the fitted maximal effect
Method in brief: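 SBE-bla HEK 293T cells, incubated overnight, then compound plus 0.25 ng/mL TGF-beta1 (stock added) for 5 hr at 37 C. Viability was read in the same wells by CellTiter-Glo luminescence after 30 min at room temperature.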

[19] = qHTS assay to identify small molecule agonists of the TGF-beta/Smad signaling pathway - cell viability counter screen (AID 1346829)
Method in brief: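 Here the cytotoxicity of library compounds is measured in SBE-bla HEK 293T cells treated for 5 hr, using CellTiter-Glo added to wells already read for the beta-lactamase reporter.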

[20] = qHTS assay for small molecule agonists of the p53 signaling pathway (AID 651631; calls by dose curve; further: nearly all actives have a fitted effect of over 15% in size; further: potency means the concentration at half of the fitted maximal effect)
Method in brief: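 Testing took place in human colorectal HCT-116 cells with stable p53RE-driven beta-lactamase. After 16 h of compound exposure at 37 °C, a FRET substrate was added and fluorescence recorded 2 h later.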

Chain of Cytochrome P450 2C19 (Homo sapiens) (P33261 whole entry, looked up): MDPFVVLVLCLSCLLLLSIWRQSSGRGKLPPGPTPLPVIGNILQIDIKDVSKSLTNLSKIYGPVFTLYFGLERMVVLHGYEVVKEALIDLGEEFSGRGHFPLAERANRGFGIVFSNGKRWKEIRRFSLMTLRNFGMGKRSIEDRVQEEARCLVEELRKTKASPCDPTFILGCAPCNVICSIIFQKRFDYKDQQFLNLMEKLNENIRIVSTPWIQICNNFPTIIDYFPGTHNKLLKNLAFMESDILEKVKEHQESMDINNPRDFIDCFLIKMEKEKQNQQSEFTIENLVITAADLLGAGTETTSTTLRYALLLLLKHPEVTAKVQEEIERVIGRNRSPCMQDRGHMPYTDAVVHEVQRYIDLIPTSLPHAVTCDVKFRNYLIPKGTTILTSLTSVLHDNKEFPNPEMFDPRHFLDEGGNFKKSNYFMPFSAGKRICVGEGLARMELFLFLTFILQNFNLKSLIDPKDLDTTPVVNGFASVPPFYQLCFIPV
Chain of Estrogen receptor (Homo sapiens) (P03372 whole entry, looked up): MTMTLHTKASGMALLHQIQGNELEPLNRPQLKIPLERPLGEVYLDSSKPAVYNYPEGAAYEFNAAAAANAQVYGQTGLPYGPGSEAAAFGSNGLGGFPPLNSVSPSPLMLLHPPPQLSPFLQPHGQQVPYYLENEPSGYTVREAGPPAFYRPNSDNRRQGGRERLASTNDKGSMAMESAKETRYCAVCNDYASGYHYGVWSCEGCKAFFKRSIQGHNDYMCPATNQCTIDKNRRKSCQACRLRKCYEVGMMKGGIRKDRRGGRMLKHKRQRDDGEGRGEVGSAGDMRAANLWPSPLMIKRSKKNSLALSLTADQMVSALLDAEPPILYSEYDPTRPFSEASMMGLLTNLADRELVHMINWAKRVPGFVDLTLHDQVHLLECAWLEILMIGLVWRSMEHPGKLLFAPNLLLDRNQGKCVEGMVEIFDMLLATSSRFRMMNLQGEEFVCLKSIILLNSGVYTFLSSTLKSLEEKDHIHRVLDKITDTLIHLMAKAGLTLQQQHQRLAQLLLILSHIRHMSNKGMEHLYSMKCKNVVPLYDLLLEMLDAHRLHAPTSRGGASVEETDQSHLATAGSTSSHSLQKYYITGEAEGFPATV
Chain of Cytochrome P450 2C9 (Homo sapiens) (P11712 whole entry, looked up): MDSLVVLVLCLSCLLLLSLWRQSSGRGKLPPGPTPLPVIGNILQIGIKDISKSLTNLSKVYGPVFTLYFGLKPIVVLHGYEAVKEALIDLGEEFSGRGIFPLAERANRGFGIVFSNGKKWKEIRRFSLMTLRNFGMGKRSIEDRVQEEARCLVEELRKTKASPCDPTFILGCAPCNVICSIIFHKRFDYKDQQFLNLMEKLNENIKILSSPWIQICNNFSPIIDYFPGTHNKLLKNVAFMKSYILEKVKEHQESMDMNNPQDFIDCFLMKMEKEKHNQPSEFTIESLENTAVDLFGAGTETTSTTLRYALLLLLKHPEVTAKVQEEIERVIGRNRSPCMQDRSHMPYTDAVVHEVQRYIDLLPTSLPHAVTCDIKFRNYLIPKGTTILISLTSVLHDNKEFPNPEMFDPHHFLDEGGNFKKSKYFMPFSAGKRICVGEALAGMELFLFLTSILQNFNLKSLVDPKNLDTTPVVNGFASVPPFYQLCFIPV
Chain of Luciferin 4-monooxygenase (Photinus pyralis) (P08659 whole entry, looked up): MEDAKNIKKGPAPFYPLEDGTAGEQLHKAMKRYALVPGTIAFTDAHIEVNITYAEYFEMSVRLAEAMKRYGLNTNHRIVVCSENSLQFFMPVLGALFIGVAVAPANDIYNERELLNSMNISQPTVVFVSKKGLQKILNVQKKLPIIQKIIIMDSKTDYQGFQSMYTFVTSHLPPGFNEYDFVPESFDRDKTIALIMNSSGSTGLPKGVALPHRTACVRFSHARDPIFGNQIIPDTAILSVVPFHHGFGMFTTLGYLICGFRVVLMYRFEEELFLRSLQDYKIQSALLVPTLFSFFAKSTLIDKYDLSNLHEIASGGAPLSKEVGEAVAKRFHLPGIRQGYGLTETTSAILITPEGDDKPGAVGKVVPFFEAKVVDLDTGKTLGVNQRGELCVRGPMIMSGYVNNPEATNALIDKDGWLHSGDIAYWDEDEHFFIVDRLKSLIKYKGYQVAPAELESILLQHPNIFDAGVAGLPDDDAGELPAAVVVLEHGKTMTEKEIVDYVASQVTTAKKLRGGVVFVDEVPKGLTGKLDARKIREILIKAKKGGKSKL
Chain of Nuclear receptor subfamily 1 group I member 2 (Homo sapiens) (O75469 whole entry, looked up): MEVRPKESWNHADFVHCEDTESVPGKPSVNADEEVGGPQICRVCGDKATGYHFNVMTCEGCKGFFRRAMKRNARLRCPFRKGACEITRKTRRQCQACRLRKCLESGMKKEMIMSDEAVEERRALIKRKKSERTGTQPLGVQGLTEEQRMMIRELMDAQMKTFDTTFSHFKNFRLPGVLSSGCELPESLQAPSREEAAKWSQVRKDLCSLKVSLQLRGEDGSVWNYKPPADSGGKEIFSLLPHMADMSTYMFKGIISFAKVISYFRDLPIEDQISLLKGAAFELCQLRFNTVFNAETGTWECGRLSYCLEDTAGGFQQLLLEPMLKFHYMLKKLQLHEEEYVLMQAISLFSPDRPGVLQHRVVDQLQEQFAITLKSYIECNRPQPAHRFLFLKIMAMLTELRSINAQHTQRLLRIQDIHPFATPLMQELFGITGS
Chain of Retinoic acid receptor RXR-alpha (Homo sapiens) (P19793 whole entry, looked up): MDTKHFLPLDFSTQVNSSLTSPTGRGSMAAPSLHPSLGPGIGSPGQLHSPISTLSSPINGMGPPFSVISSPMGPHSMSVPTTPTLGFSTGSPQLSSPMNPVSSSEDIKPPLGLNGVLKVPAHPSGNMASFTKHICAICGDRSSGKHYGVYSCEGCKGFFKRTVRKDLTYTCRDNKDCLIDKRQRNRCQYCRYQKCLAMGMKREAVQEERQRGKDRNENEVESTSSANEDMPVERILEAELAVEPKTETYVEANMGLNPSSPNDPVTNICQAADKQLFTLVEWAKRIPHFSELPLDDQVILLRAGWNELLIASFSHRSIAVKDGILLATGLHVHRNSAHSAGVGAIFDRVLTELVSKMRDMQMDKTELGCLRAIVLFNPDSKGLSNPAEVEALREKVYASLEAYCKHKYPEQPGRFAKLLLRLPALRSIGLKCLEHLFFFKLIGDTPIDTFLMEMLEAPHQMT

Brc1cc(Br)cc(Br)c1
Potency [1]: inactive

Nc1ccc(Cl)cc1[N+](=O)[O-]
Potency [1]: inactive

O=C(Nc1ccccc1-c1ccc(Cl)cc1)c1cccnc1Cl
Potency [2]: inactive | Potency [3]: inactive | Potency [4]: inactive | Potency [5]: 41.2 µM (active) | Potency [6]: 46.3 µM (active) | Potency [7]: 46.3 µM (active) | Potency [8]: inactive | Potency [9]: inactive | Potency [10]: inactive | outcome [11]: inactive | Potency [12]: 10.3 µM (active) | Potency [13]: 3.56 µM (active) | Potency [14]: inactive

CCN(CC)C(=O)Cl
Potency [1]: inactive | Potency [15]: inactive | Potency [16]: inactive | Potency [2]: inactive | Potency [3]: inactive | Potency [4]: inactive | Potency [17]: inactive | Potency [5]: inactive | Potency [6]: inactive | Potency [7]: inactive | Potency [8]: inactive | Potency [9]: inactive | Potency [10]: inactive | outcome [11]: inactive | Potency [18]: inactive | outcome [19]: inactive | Potency [12]: inactive | Potency [13]: inactive | Potency [14]: inactive

Oc1c(I)cc(I)cc1I
Potency [15]: inactive | Potency [16]: inactive | Potency [2]: inactive | Potency [3]: inactive | Potency [4]: inactive | Potency [17]: inactive | Potency [5]: inactive | Potency [6]: inactive | Potency [7]: inactive | Potency [8]: inactive | Potency [9]: inactive | Potency [10]: inactive | outcome [11]: inactive | Potency [18]: inactive | outcome [19]: inactive | Potency [14]: 56.4 µM (active)

c1ccncc1
Potency [1]: inactive

CC(CCl)OC(C)CCl (configuration not stated)
Potency [1]: inactive

C[C@@]12C(=O)OC(=O)[C@]1(C)C1CCC2O1
Potency [20]: 1.6 µM (active)

Nc1cccc(C(F)(F)F)c1
Potency [20]: inactive

COc1ccccc1[N+](=O)[O-]
Potency [20]: inactive

CN1CSC(=S)N(C)C1
Potency [20]: inactive | Potency [15]: 6.08 µM (active) and 13.6 µM (active) | Potency [16]: inactive | Potency [2]: 4.83 µM (active) and 15.3 µM (active) | Potency [3]: 5.42 µM (active) and 7.67 µM (active) | Potency [4]: 17.3 µM (active) | Potency [17]: 17.3 µM (active) and 24.5 µM (active) | Potency [5]: 10.9 µM (active) and 27.5 µM (active) | Potency [6]: 12.2 µM (active) and 10.9 µM (active) | Potency [7]: 10.9 µM (active) and 21.8 µM (active) | Potency [9]: 2.42 µM (active) and 6.09 µM (active) | Potency [10]: 3.05 µM (active) and 13.6 µM (active) | outcome [11]: inactive | Potency [18]: inactive | outcome [19]: inactive | Potency [12]: 5.43 µM (active) | Potency [13]: 35.4 µM (active) and 17.8 µM (active) | Potency [14]: 8.91 µM (active)

O=C(O)C(c1ccc(Cl)cc1)c1ccc(Cl)cc1
Potency [1]: inactive

C=CC(=O)OCCCCCCCC(C)C
Potency [20]: inactive

COc1ccc(C(c2ccc(OC)cc2)C(Cl)(Cl)Cl)cc1
Potency [20]: 30.6 µM (active) | Potency [15]: inactive | Potency [2]: inactive | Potency [3]: inactive | Potency [17]: 48.7 µM (active) | Potency [5]: inactive | Potency [6]: inactive | Potency [7]: inactive | Potency [8]: inactive | Potency [9]: inactive | outcome [11]: inactive | Potency [18]: inactive | outcome [19]: inactive | Potency [12]: 17.1 µM (active) | Potency [13]: 0.354 µM (active) | Potency [14]: 1.82 µM (active)

Brc1c2ccccc2cc2ccccc12
Potency [20]: 61.8 µM (active)

Cc1cccc([N+](=O)[O-])c1C
Potency [20]: inactive

CCc1cccc(C)c1N
Potency [20]: inactive

CC(C)(C)OCC1CO1 (configuration not stated)
Potency [20]: inactive

Clc1ccccc1-c1ccccc1Cl
Potency [15]: inactive | Potency [16]: inactive | Potency [2]: inactive | Potency [3]: inactive | Potency [4]: inactive | Potency [8]: inactive | Potency [9]: inactive | Potency [10]: inactive | Potency [18]: inactive | Potency [13]: inactive

C=CC(=O)OCCCC
Potency [20]: inactive | Potency [1]: inactive

CO/C=C(/C(=O)OC)c1ccccc1Oc1cc(Oc2ccccc2C#N)ncn1
Potency [15]: 20.6 µM (active) | Potency [16]: inactive | Potency [17]: 23.3 µM (active) | Potency [5]: inactive | Potency [6]: inactive | Potency [7]: inactive | Potency [8]: 24.3 µM (active) | Potency [10]: 58.1 µM (active) | outcome [11]: inactive | Potency [18]: 34.7 µM (active) | Potency [12]: 0.686 µM (active) | Potency [13]: 2.39 µM (active) | Potency [14]: 7.45 µM (active)

C=CCOC(=O)c1ccccc1C(=O)OCC=C
Potency [20]: inactive

CC(CCl)OP(=O)(OC(C)CCl)OC(C)CCl (configuration not stated)
Potency [20]: inactive
